About 4,300 (8.3%) of roughly 52,000 compounds were called active. The sample holds actives, similar compounds and a random draw of the others, so the mix is not that of the screen. Values without a mark were called inactive. Cut-off read from the data, not from the text of the source: active = survival mostly below about 52% (no sharp cut-off); inactive = mostly above about 56%.
Test system: DeltatarO mutant
Experiment: S. aureus survival, RN4220 and DeltatarO strains – OD600, teichoic acid synthesis inhibitors, primary screen (AID 463173)
Conditions: S. aureus RN4220 wild type/DeltatarO growth, OD600, 18 h, hits give low values, screened at 18.75 µg/mL (by protocol)

Row | SMILES | survival
1 | CCOC(=O)c1cc(S(=O)(=O)Nc2ccccc2OCC)[nH]n1 | 72%
2 | Nc1nn(-c2ccccc2)nc1C(=O)OCc1ccccc1 | 58% (active)
3 | Cn1nc(-c2ccccc2F)c2cc(C(=O)NCc3ccccc3Cl)sc21 | 56% (active)
4 | CCOC(=O)c1cc(OC(=O)c2ccc(OC)c(OC)c2)n(-c2ccccc2)n1 | 67%
5 | Cc1ccc(C(=O)NCC(c2cccnc2)N2CCc3ccccc32)cc1C (stereo unspecified) | 55%
6 | CCOc1ccccc1NC(=O)c1c(NC(=O)C(C)Oc2ccc(Cl)cc2)sc2c1CCCCC2 (stereo unspecified) | 83%
7 | CCOc1ccc(NC(=O)CC2C(=O)N(c3ccc(F)cc3)C(=O)N2Cc2ccc(OC)c(OC)c2)cc1 (stereo unspecified) | 90%
8 | CCC(Cn1nnc2ccccc2c1=O)NC(=O)Nc1ccccc1Cl (stereo unspecified) | 85%
9 | Fc1ccccc1N1CCN(c2c3c(nc4nncn24)CCC3)CC1 | 81%
10 | COc1ccccc1N1CCN(CC(O)COc2cc(C)cc(C)c2)CC1 (stereo unspecified) | 71%
11 | COc1cccc(CNC(=O)CN(c2ccc(C)cc2)S(=O)(=O)N(C)C)c1OC | 94%
12 | COc1ccc(C2C=C(c3ccc(Br)cc3)Nc3nnnn32)c(OC)c1 (stereo unspecified) | 84%
13 | CC(Sc1nnc(-c2ccccc2Br)o1)C(=O)Nc1cccc(Cl)c1 (stereo unspecified) | 34% (active)
14 | Cc1ccccc1Cn1nnc2sc3c(c2c1=O)CCCC3 | -1% (active)
15 | Cc1cc(C)c2oc(-c3cccc(NC(=O)c4cccc(F)c4)c3C)nc2c1 | 72%
16 | CCOc1ccccc1NC(=O)CCNS(=O)(=O)c1cccc2nonc12 | 45% (active)
17 | CCc1c(C)c2ccc3c(c2oc1=O)CN(Cc1ccccc1)CO3 | 99%
18 | Cc1ccc(Cn2c(C(=O)Nc3ccc(Cl)cc3)cc3sccc32)cc1 | 112%
19 | COc1ccc(CNC(=O)c2cc3c(=O)n(C)c4ccccc4c3n2C)cc1 | 89%
20 | Cc1cc(C)cc(OCc2cc(=O)n3cc(C)sc3n2)c1 | 81%
21 | Cn1c(Oc2cccc(Cl)c2)nc2c1c(=O)n(Cc1ccccc1Cl)c(=O)n2C | 66%
22 | O=C(NCc1ccc(Cl)cc1)NCc1noc2ccccc12 | 41%
23 | CCCN1C(=O)C(Cc2nc3ccccc3c(=O)n2-c2ccccc2)c2cc(C)ccc21 (stereo unspecified) | 68%

Row | SMILES | survival
24 | COc1cc(NC(=O)CC2C(=O)N(c3cccc(C)c3)C(=O)N2Cc2ccc(F)cc2)cc(OC)c1 (stereo unspecified) | 94%
25 | CCSc1ncc(Cl)c(C(=O)N(Cc2ccccc2)Cc2ccco2)n1 | 106%
26 | CCOC(=O)CNC(=O)Nc1cc(C(=O)NCc2ccc(C(C)C)cc2)ccc1N1CCCC1 | 93%
27 | COCCCN1C(=O)c2[nH]nc(-c3ccccc3O)c2C1c1ccc(OC)cc1 (stereo unspecified) | 53%
28 | CC(C)CNC(=O)c1cccc(Cl)c1 | 82%
29 | O=C(Cn1ncc2c([nH]c3ccccc32)c1=O)NCc1cccc(Cl)c1 | 20% (active)
30 | CCOc1ccc(NC(=O)c2oc3ccccc3c2NC(=O)c2ccc(OC)cc2OC)cc1 | 51%
31 | O=C(Cn1c(=O)c2cccn2c2ccc(F)cc21)Nc1cccc(F)c1 | 64%
32 | CC(=O)c1cccc(NC(=O)CN2C(=O)c3ccccc3Sc3ncccc32)c1 | 95%
33 | Cc1ccc(NC(=O)Nc2ccc3snnc3c2)cc1C | 66%
34 | CCSc1ncc(Cl)c(C(=O)Nc2ccc(S(=O)(=O)N3CCCCC3)cc2)n1 | 87%
35 | CCCN1C(=O)C2(c3ccccc31)c1c(oc3cc(C)c(C)cc3c1=O)C(=O)N2CCCOC (stereo unspecified) | 55% (active)
36 | COc1ccc(C(=O)NCc2ccc3c(c2)CCN3C(C)=O)cc1OC | 83%
37 | Cc1ccccc1C(=O)N(Cc1nc(-c2ccc(Cl)cc2)no1)C(C)C | 78%
38 | CN(CC(=O)Nc1cccc(C(F)(F)F)c1)S(=O)(=O)c1ccc2[nH]c3c(c2c1)CCCC3 | 94%
39 | Cc1cc(C)c2c(=O)cc(C(=O)Nc3ccc(S(=O)(=O)Nc4nc(C)cc(C)n4)cc3)oc2c1 | 103%
40 | CCCSc1nnc2c(n1)OC(CC)N(C(C)=O)c1ccccc1-2 (stereo unspecified) | 62%
41 | COC(=O)c1cc2oc3ccccc3c2n1Cc1ccc(Cl)cc1 | 76%
42 | Cc1ccc(Cn2c(-c3ccccc3)nc3ccccc32)cc1 | -2% (active)
43 | CCC(C)NC(=O)CSc1nc2cc3c(cc2c(=O)n1CCCCCC(=O)NCc1ccc2c(c1)OCO2)OCO3 (stereo unspecified) | 84%
44 | Cc1ccc(N2C(=O)c3[nH]nc(-c4ccc(Cl)cc4)c3C2c2ccc(F)cc2)cc1 (stereo unspecified) | 44% (active)
45 | COc1ccc(NC(=O)CSc2oc(-c3cccs3)nc2S(=O)(=O)c2ccc(Br)cc2)c(OC)c1 | 57%
46 | CC1CN(C(=O)Nc2ccc(C(=O)NCCc3ccccc3Cl)cc2)c2ccccc2S1 (stereo unspecified) | 61%

Row | SMILES | survival
47 | CCC(=O)N1CCc2cc(Br)cc(S(=O)(=O)CCC(=O)Nc3ccccc3C)c21 | 87%
48 | COc1ccc(-c2nc3sc(CCNC(=O)c4ccccc4C)c(C)n3n2)cc1 | 77%
49 | CCOc1ccc(NC(=O)c2c(NC(=O)Cc3ccccc3)sc3c2CCCCC3)cc1 | 48%
50 | O=C(Nc1cc(-c2nc3ccccc3o2)ccc1Cl)c1ccc(Br)o1 | 54% (active)
51 | CCC(C)OC(=O)/C(C#N)=C\c1ccc(-c2ccccc2Cl)o1 (stereo unspecified) | 58% (active)
52 | COc1ccc(N2CCN(c3ncnc4c3cnn4-c3ccc(C)c(Cl)c3)CC2)cc1 | 96%
53 | COc1ccc2oc(=O)c(C(=O)NCCc3c(C)[nH]c4c(Cl)cccc34)cc2c1 | 62%
54 | CCOC(=O)c1ccc(N2C(=O)c3n[nH]c(C)c3C2c2ccc(C(C)(C)C)cc2)cc1 (stereo unspecified) | 87%
55 | Fc1ccc(NCc2nnc3n2CCCCC3)cc1Cl | 102%
56 | CCOC(=O)c1nnn(C(CC)C(=O)Nc2ccc(F)cc2)c1C(=O)OCC (stereo unspecified) | 119%
57 | Cc1cccc(NC(=O)NC2COc3ccccc3C2)c1C (stereo unspecified) | 69%
58 | COc1ccc(OC)c(CNc2ncc(-c3ccc(Cl)cc3)n2C)c1 | 25% (active)
59 | Cc1nnc(NC(=O)CSCc2cc(=O)c3ccc(C)c(C)c3[nH]2)s1 | 73%
60 | CCC(=O)Nc1ccc(Cl)c(-c2nc3ccccc3[nH]2)c1 | 49% (active)
61 | CCOC(=O)CSc1nc2ccccc2c(=O)n1-c1ccc(C(=O)NCCOC)cc1 | 96%
62 | O=C(CCSCc1ccc(Cl)cc1)NCc1ccc(F)cc1Cl | 88%
63 | CCOC(=O)c1ccc(Nc2nc3nonc3nc2Nc2cccc(C)c2C)cc1 | -1% (active)
64 | CCn1cc(CNC(=O)c2cc(-c3ccc(C)cc3)nc3ccc(Br)cc23)c(C)n1 | 40% (active)
65 | O=C(Cn1c(SCC(=O)N2CCc3ccccc32)nc2ccccc21)NC1CC1 | 77%
66 | Cc1ccccc1Cn1c(COc2ccc(Cl)cc2)nc2ccccc21 | 114%
67 | Cc1ccc(CN2CCC(CNc3ncnc4onc(-c5ccc(F)cc5)c34)CC2)cc1 | -2% (active)
68 | O=C(CSCc1cc(=O)c2cc(F)ccc2[nH]1)Nc1ccccc1Cl | 94%
69 | O=C(CSc1oc(-c2ccco2)nc1S(=O)(=O)c1ccc(Cl)cc1)c1ccc(Cl)cc1 | 80%

Row | SMILES | survival
70 | COc1cccc(/C=C/C(=O)Nc2ccc3nc(N4CCN(C)CC4)cc(C)c3c2)c1OC | 79%
71 | COc1ccc(-c2cc(C(F)F)n3ncc(C(=O)Nc4cc(C)on4)c3n2)cc1 | 85%
72 | CC(=O)Nc1ccc(-n2c(CCC(=O)O)ccc2-c2ccc(Br)cc2)cc1 | 45% (active)
73 | CNC(=O)COc1ccc(NC(=O)CCn2nc(-c3ccc(C)cc3)c3ccccc3c2=O)cc1 | 73%
74 | Cc1ccc(OCC(=O)Nc2ccc3nc(SCC(=O)N4CCOCC4)sc3c2)cc1 | 86%
75 | COc1ccccc1NC(=O)c1c(NC(=O)Cc2ccccc2)sc2c1CCC(C(C)(C)C)C2 (stereo unspecified) | 126%
76 | Cc1ccc(-n2ncc3c(Nc4ccc5c(c4)OCCO5)ncnc32)cc1Cl | 117%
77 | O=C(NCC1CCCO1)Nc1c[nH]c2c(Cl)cccc2c1=O (stereo unspecified) | 97%
78 | CCc1ccc(-c2[nH]c3c(c2-c2sc(C)c(C(=O)OC)c2O)c(=O)n(C)c(=O)n3C)cc1 | 51%
79 | CCCNC(=O)N1CCCN(S(=O)(=O)c2ccc3c(ccn3CC)c2)CC1 | 79%
80 | O=C(COc1ccccc1)Nc1c(Cl)ccc2nsnc12 | 74%
81 | Cc1ccc(-c2cc(C(=O)Oc3ccccc3)c3cccc(C)c3n2)cc1 | 50%
82 | CCOC(=O)c1ccc(N2C(=O)c3[nH]nc(-c4ccc(C)cc4)c3C2c2cccc(F)c2)cc1 (stereo unspecified) | 117%
83 | CC(=O)N1CCCc2cc(S(=O)(=O)N3CCCC(C(=O)Nc4cccc(Cl)c4C)C3)ccc21 (stereo unspecified) | 67%
84 | COc1ccccc1NC(=O)CSC1=Nc2ccccc2C2=NC(CC(=O)NCc3ccccc3)C(=O)N12 (stereo unspecified) | 71%
85 | COc1cc2c(cc1OC)C(COc1ccc3c(C)cc(=O)oc3c1)N(C(=O)Cc1ccc(F)cc1)CC2 (stereo unspecified) | 80%
86 | Cc1ccc(OCCSc2nc3ccccc3n2CC(=O)N2CCOCC2)cc1 | 96%
87 | O=C(CNS(=O)(=O)c1cccs1)N1CCN(c2ccccc2Cl)CC1 | 45% (active)
88 | CCn1cc(C(=O)NCCc2ccc(C)cc2)c(=O)c2cc(S(=O)(=O)N3CCc4ccccc4C3)ccc21 | 67%
89 | Cc1ccc(-n2ncc3c(N4CCCCCC4)ncnc32)cc1C | 86%
90 | CCOC(=O)c1c(NC(=O)COc2ccccc2F)sc2c1CCCC2 | 67%
91 | Cc1cccc(N2CC(c3nc4ccccc4n3CCC3CCCCC3)CC2=O)c1 (stereo unspecified) | 31% (active)
